Reference: PubChem BioAssay (Tox21)
Inconclusive results are not listed. Calls of active or inactive are those of the source. Calls come from the whole dose curve; as a rule, active = well fitted curve in the direction sought with a large enough effect in the repeat runs; inconclusive = weak or mixed curves; inactive = no such curve, though single readings can be large; an effect the other way counts as inactive or inconclusive.

How the values were obtained:
[1] = A CellTox Green Cytotoxicity Assay to monitor cytotoxicity in HEK293 cells - 40 hour (AID 1224871); note: nearly all actives have a fitted effect of over 45% in size; note: potency is the fitted concentration of half-maximal effect
Outline: (§1)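 Nonlytic real-time cytotoxicity: HEK293 + CellTox Green reagent plated, 5 h preincubation, pintool compound addition (23 nL in DMSO), 37 C for 40 h, fluorescence measured at successive time points.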

[2] = qHTS RealTime-Glo MT Cell Viability Assay in HEK293 cells - 40 hour (AID 1224874); conditions: RealTime-Glo luminescence; max response: stronger effect = lower value; note: nearly all actives have a fitted effect of over 50% in size; note: potency is the fitted concentration of half-maximal effect
Outline: (§2)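 Cells were seeded together with NanoLuc luciferase and a prosubstrate that viable cells reduce to a luciferase substrate. After a 5 h incubation at 37 C/5% CO2, compounds were added and luminescence was measured repeatedly during 40 h of treatment.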

[3] = A CellTox Green Cytotoxicity Assay to monitor cytotoxicity in HEK293 cells - 24 hour (AID 1224875); note: series mostly up to about 77 µM; nearly all actives have a fitted effect of over 45% in size
Outline: as §1

[4] = A CellTox Green Cytotoxicity Assay to monitor cytotoxicity in HepG2 cells - 16 hour (AID 1224876); note: nearly all actives have a fitted effect of over 45% in size
Outline: (§3)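 Read-out is fluorescence of a cyanine dye excluded from live cells that stains DNA of dead HepG2 cells, with signal proportional to cytotoxicity. Plates were read at 0, 8, 16, 24, 32 and 40 h after compound addition.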

[5] = qHTS RealTime-Glo MT Cell Viability Assay in HepG2 cells - 32 hour (AID 1224877); note: nearly all actives have a fitted effect of over 55% in size
Outline: (§4)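 Real-time, nonlytic viability: 600 HepG2 cells/well mixed with NanoLuc enzyme plus prosubstrate; 5 h settle, compound (DMSO) added by pintool; luminescence monitored over 40 h at 37 C.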

[6] = A CellTox Green Cytotoxicity Assay to monitor cytotoxicity in HepG2 cells - 24 hour (AID 1224878); note: nearly all actives have a fitted effect of over 45% in size
Outline: as §3

[7] = A CellTox Green Cytotoxicity Assay to monitor cytotoxicity in HepG2 cells - 40 hour (AID 1224879); note: nearly all actives have a fitted effect of over 40% in size; note: potency is the fitted concentration of half-maximal effect
Outline: as §3

[8] = qHTS RealTime-Glo MT Cell Viability Assay in HEK293 cells - 0 hour (AID 1224880)
Outline: as §2

[9] = A CellTox Green Cytotoxicity Assay to monitor cytotoxicity in HepG2 cells - 0 hour (AID 1224882); note: nearly all actives have a fitted effect of over 35% in size
Outline: as §3

[10] = A CellTox Green Cytotoxicity Assay to monitor cytotoxicity in HepG2 cells - 32 hour (AID 1224883); note: nearly all actives have a fitted effect of over 50% in size; note: potency is the fitted concentration of half-maximal effect
Outline: as §3

[11] = qHTS RealTime-Glo MT Cell Viability Assay in HepG2 cells - 16 hour (AID 1224885); note: nearly all actives have a fitted effect of over 50% in size
Outline: as §4

[12] = A CellTox Green Cytotoxicity Assay to monitor cytotoxicity in HEK293 cells - 16 hour (AID 1224888); note: nearly all actives have a fitted effect of over 35% in size
Outline: as §1

[13] = qHTS RealTime-Glo MT Cell Viability Assay in HepG2 cells - 0 hour (AID 1224889); note: nearly all actives have a fitted effect of over 50% in size
Outline: as §4

[14] = A CellTox Green Cytotoxicity Assay to monitor cytotoxicity in HepG2 cells - 8 hour (AID 1224890); note: nearly all actives have a fitted effect of over 45% in size
Outline: as §3

[15] = A CellTox Green Cytotoxicity Assay to monitor cytotoxicity in HEK293 cells - 32 hour (AID 1224881); note: nearly all actives have a fitted effect of over 40% in size
Outline: as §1

[16] = A CellTox Green Cytotoxicity Assay to monitor cytotoxicity in HEK293 cells - 8 hour (AID 1224884); note: nearly all actives have a fitted effect of over 35% in size
Outline: as §1

[17] = qHTS RealTime-Glo MT Cell Viability Assay in HEK293 cells - 8 hour (AID 1224887)
Outline: as §2

[18] = qHTS RealTime-Glo MT Cell Viability Assay in HepG2 cells - 8 hour (AID 1224873); note: nearly all actives have a fitted effect of over 55% in size
Outline: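 HepG2 cells (600/well) mixed with RealTime-Glo MT reagent, settled 5 h at 37 C/5% CO2 before compound addition. Nonlytic NanoLuc luminescence from viable-cell prosubstrate reduction read repeatedly during 40 h treatment at 37 C.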

[19] = qHTS RealTime-Glo MT Cell Viability Assay in HEK293 cells - 16 hour (AID 1224872)
Outline: (§5)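 Cells + reagent dispensed (600 cells/well, HEK293) → 5 h at 37 C/5% CO2 → 23 nL compound in DMSO pinned → 40 h at 37 C → luminescence read at 0, 8, 16, 24, 32, 40 h.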

[20] = qHTS RealTime-Glo MT Cell Viability Assay in HEK293 cells - 24 hour (AID 1224886); note: nearly all actives have a fitted effect of over 50% in size; note: potency is the fitted concentration of half-maximal effect
Outline: as §5
% is set by controls: 0 for no effect and ±100 for the full control effect.

CO/C=C(/C(=O)OC)c1ccccc1COc1cccc(C(F)(F)F)n1
active: Potency [1] 3.89 µM | Potency [2] 6.16 µM
inactive: Potency [3] | Potency [4] | Potency [5] | Potency [6] | Potency [7] | Potency [8] | Potency [9] | Potency [10] | Potency [11] | Potency [12] | Potency [13] | Potency [14]

O=C1C(=O)c2cccc3cccc1c23
inactive: Potency [1] | Potency [3] | Potency [4] | Potency [6] | Potency [15] | Potency [9] | Potency [10] | Potency [12] | Potency [13] | Potency [14]

O=[N+]([O-])C(Br)(CO)CO
inactive: Potency [3] | Potency [8] | Potency [15] | Potency [9] | Potency [16] | Potency [17] | Potency [12] | Potency [13]

Oc1ccc(Cl)c(Cl)c1Cl
inactive: Potency [18] | Potency [4] | Potency [5] | Potency [15] | Potency [9] | Potency [16] | Potency [11] | Potency [17] | Potency [12] | Potency [13] | Potency [14]

CCCCNP(N)(N)=S
inactive: Potency [19] | Potency [18] | max response [2] 0.198% | Potency [3] | Potency [4] | Potency [5] | Potency [6] | Potency [7] | Potency [15] | Potency [9] | Potency [10] | Potency [20] | Potency [12] | Potency [13]

COc1ccc(-c2ccccc2)cc1NNC(=O)OC(C)C
active: Potency [2] 51 µM | Potency [20] 51 µM
inactive: Potency [4] | Potency [5] | Potency [6] | Potency [7] | Potency [8] | Potency [9] | Potency [10] | Potency [16] | Potency [12] | Potency [13] | Potency [14]

CC(c1ccc(O)cc1)(c1ccc(O)cc1)c1ccc(O)cc1
inactive: Potency [1] | Potency [18] | Potency [3] | Potency [4] | Potency [5] | Potency [6] | Potency [15] | Potency [10] | Potency [16] | Potency [11] | Potency [12] | Potency [14]

Cl/C=C\C[N+]12CN3CN(CN(C3)C1)C2
inactive: Potency [1] | Potency [18] | Potency [3] | Potency [4] | Potency [5] | Potency [6] | Potency [8] | Potency [15] | Potency [9] | Potency [10] | Potency [16] | Potency [11] | Potency [17] | Potency [12] | Potency [13] | Potency [14]

Clc1cc(C(Cl)(Cl)Cl)cnc1Cl
inactive: Potency [18] | Potency [4] | Potency [5] | Potency [8] | Potency [9] | Potency [16] | Potency [12] | Potency [13] | Potency [14]
active: Potency [10] 34.7 µM

COP(=S)(Oc1cc(Cl)c(Br)cc1Cl)c1ccccc1 (stereo not given)
inactive: Potency [1] | Potency [18] | Potency [3] | Potency [5] | Potency [8] | Potency [15] | Potency [16] | Potency [11] | Potency [12]

Clc1cccc2ccccc12
inactive: Potency [19] | Potency [18] | max response [2] -5.43% | Potency [5] | Potency [6] | Potency [7] | Potency [8] | Potency [9] | Potency [10] | Potency [16] | Potency [20] | Potency [17] | Potency [12] | Potency [13]

ClP(Cl)(Cl)(Cl)Cl
inactive: Potency [3] | Potency [4] | Potency [8] | Potency [9] | Potency [17] | Potency [12] | Potency [14]

CC(O)(CS(=O)(=O)c1ccc(F)cc1)C(=O)Nc1ccc(C#N)c(C(F)(F)F)c1 (stereo not given)
inactive: Potency [1] | Potency [3] | Potency [4] | Potency [6] | Potency [7] | Potency [15] | Potency [9] | Potency [10] | Potency [16] | Potency [12]

O=S1OC[C@@H]2[C@H](CO1)[C@]1(Cl)C(Cl)=C(Cl)[C@@]2(Cl)C1(Cl)Cl (stereo not given in full)
inactive: Potency [13]

CNP(=O)(OC)Oc1ccc(C(C)(C)C)cc1Cl (stereo not given)
active: Potency [7] 54.9 µM
inactive: Potency [18] | Potency [5] | Potency [8] | Potency [9] | Potency [16] | Potency [11] | Potency [12] | Potency [13] | Potency [14]

N#Cc1cc(I)c(O)c(I)c1
inactive: Potency [1] | Potency [18] | Potency [3] | Potency [4] | Potency [5] | Potency [6] | Potency [7] | Potency [8] | Potency [15] | Potency [9] | Potency [10] | Potency [11] | Potency [17] | Potency [12] | Potency [13] | Potency [14]

N#CCC#N
inactive: Potency [1] | Potency [18] | Potency [3] | Potency [5] | Potency [6] | Potency [8] | Potency [15] | Potency [9] | Potency [10] | Potency [16] | Potency [11] | Potency [17] | Potency [12] | Potency [13] | Potency [14]
